Laboratory results: ChEMBL document CHEMBL1157539, “Thousands of chemical starting points for antimalarial lead identification” (Nature, 2010)

Assays:
Type in all cases: functional
Plasmodium falciparum [1] = experiment: GSK_TCMDC: Inhibition of Plasmodium falciparum 3D7 in whole red blood cells, using parasite LDH activity as an index of growth. Test compounds present at 2uM
Plasmodium falciparum [2] = experiment: GSK_TCMDC: Inhibition of Plasmodium falciparum Dd2 in whole red blood cells, using parasite LDH activity as an index of growth. Test compounds present at 2uM
HepG2 = experiment: GSK_TCMDC: Percent inhibition of human HepG2 cell line. Test compounds present at 10uM.

Structure (SMILES)	Inhibition (Plasmodium falciparum [1])	Inhibition (Plasmodium falciparum [2])	Inhibition (HepG2)
CC(CC(=O)NCC1(c2ccc(F)cc2Cl)CCOCC1)C(=O)c1ccc(Cl)cc1 (stereo unspecified)	99%	91%	6%
N=C(N)NC(=O)Nc1cc(Cl)c(Cl)c(Cl)c1	100%	100%	0%
CSC1=NC(=Nc2c(C)cccc2C)C2(CCCCC2)N1c1ccccc1Cl	95%	57%	22%
O=C(Nc1ccccc1)N(Cc1ccccc1-c1cccc(CNC2CCCC2)c1)C1CCN(Cc2ccccc2)CC1.O=C(O)C(F)(F)F	100%	84%	36%
Cc1ccc(NC(=N)Nc2ncccc2OCc2c(F)cccc2Cl)cc1	86%	54%	78%
CSc1ccc(NC(=O)Nc2cc(C)nc3ccccc23)cc1Br	100%	66%	7%
Fc1cccc(COc2ccc(Nc3ncnc4cc(/C=C/[C@@H]5CCCN5)sc34)cc2Cl)c1	100%	56%	17%
O=c1cc(NCCCNCc2cc(C(F)(F)F)ccc2F)[nH]c2ccccc12	94%	43%	0%
COc1ccc(-c2nc3cccnc3n2CC(=O)Nc2c(C)cc(C)cc2C)c(OC)c1	91%	21%	77%
CN(C)CCNC(=O)c1cc2c(-c3ccc(Cl)cc3)nn(C)c2s1	98%	81%	18%
COc1ccc2ncc(F)c(CCN3CC[C@H](NCc4cc(C#N)c5c(c4)OCCO5)[C@H](O)C3)c2c1	96%	47%	51%
CCN(CC)CCN(Cc1ccc(-c2ccc(Cl)cc2)cc1)C(=O)Cn1c(CCc2cccc(F)c2F)nc(=O)c2ccccc21.O=C(O)C(O)C(O)C(=O)O	100%	75%	45%
CCN(CC)CCCN(CCCN(CC)CC)c1cc(C)nc(Nc2ccc(Cl)cc2)n1.O=C(O)C(=O)O	100%	7%	11%
O=[N+]([O-])c1cccc(NC(=S)N2CCCN(Cc3ccc(Cl)cc3Cl)CC2)c1	94%	50%	3%
COc1c(C)cc(I)cc1CNCCCNc1cc(=O)c2ccccc2[nH]1	84%	0%	0%
Cl.N#Cc1ccc2c(c1)CCN(CCC1CCC(NC(=O)/C=C/c3cccc4ccccc34)CC1)CC2 (stereo unspecified)	96%	12%	16%
CN1CCCC(CN2CCN(Cc3ccc(-c4ccc(-c5nc6cc(F)ccc6[nH]5)cc4)cc3)CC2)C1.O=C(O)C(F)(F)F (stereo unspecified)	100%	98%	90%
Cc1ccnc(NC(c2ccc(Cl)c([N+](=O)[O-])c2)c2ccc3cccnc3c2O)c1 (stereo unspecified)	89%	57%	47%
CS(=O)(=O)c1ccc2c(c1)CCN(CCC1CCC(NC(=O)C(=Cc3cccc(C#N)c3)c3ccc(-c4ccccc4)cc3)CC1)CC2 (stereo unspecified)	99%	13%	24%
Cc1cc(N2CCOCC2)nc(Nc2ccc(NC(=O)c3cccc4ccccc34)cc2)n1	95%	11%	44%
CC(C(=O)N1CCCC1)N1CCN(C(c2ccccc2)c2ccccc2)CC1 (stereo unspecified)	82%	56%	0%

Structure (SMILES)	Inhibition (Plasmodium falciparum [1])	Inhibition (Plasmodium falciparum [2])	Inhibition (HepG2)
Cc1cc(N[C@@H](Cc2ccccc2)C(=O)NCCOc2ccccc2)nc(NCCc2cccs2)n1.O=C(O)C(F)(F)F	95%	32%	8%
CCN(CC)CCN(Cc1ccc(-c2ccc(C(F)(F)F)cc2)nc1)C(=O)Cn1cc(Cc2cnn(C)c2)c(=O)n2nc(-c3ccccc3)cc12.O=C(O)C(O)C(O)C(=O)O	97%	95%	35%
Cc1c(F)cc(C(=O)NC2CC2)cc1-c1ccc2c(cnn2S(=O)(=O)c2ccc(F)c(F)c2)c1	91%	76%	49%
CC(C)CCN1CCCN(Cc2ccc(C(=O)Nc3ccc(Cl)cc3)cc2)CC1.O=C(O)C(F)(F)F	94%	15%	46%
CCOC(=O)c1cn(CC)c2cc(N3CCCCC3)c(F)cc2c1=O	97%	96%	0%
O=C(/C=C/c1ccc(Cl)c(Cl)c1)NCCCCCN1CCC(C(=O)Nc2ccc(Cl)cc2)CC1	100%	0%	42%
CCNc1cc(C(=O)N[C@@H](Cc2ccccc2)[C@H](O)CNC2CCC(C)(C)C2)cc(N2CCCCS2(=O)=O)c1.Cl (stereo partly specified)	96%	98%	3%
CCc1c(C)c(C#N)c2nc3ccccc3n2c1NCc1ccco1	99%	90%	0%
O=C(/C=C/c1ccccc1O)N1CCC(CCN2CCC(c3c[nH]c4ccccc34)CC2)CC1	100%	15%	46%
CC1CN(Cc2cccc(C#N)c2)CCN1c1ccc(NC(=O)c2cccs2)cc1.O=C(O)C(F)(F)F (stereo unspecified)	94%	93%	4%
O=C(CCC1CCCC1)N(Cc1ccc(-c2ccc(CNCCc3ccccn3)cc2)cc1)CC1CCCCN1.O=C(O)C(F)(F)F (stereo unspecified)	95%	69%	32%
CC[C@H](C)[C@@H](C(=O)N1CCOCC1)N1CC[C@H](NS(=O)(=O)CC(C)(C)c2ccc(Cl)cc2)C1=O	100%	95%	0%
COc1cc(C=NN=c2cc(C)[nH]c3ccccc23)cc(OC)c1OC	100%	95%	5%
O=C(/C=C/c1ccc(Cl)c(Cl)c1)NCCCCCCN1CCCN(C(=O)Nc2cccc(C(F)(F)F)c2)CC1	95%	0%	25%
CCCOc1cc(O)c(-c2[nH]nc(C)c2Oc2ccccc2)cc1CC	91%	46%	0%
CCCCCCN(C(=O)OCc1ccccc1)C1CCN(C(=O)OC(C)(C)C)CC1C(=O)OCC (stereo unspecified)	96%	96%	9%
Cc1ccc(NC(=O)c2cc(Br)cc(N3CCC(N(C)C)CC3)c2)cc1F.O=C(O)C(F)(F)F	100%	80%	23%
Cc1[nH]c(C)c(-c2ccc(CCc3ccc(C(F)(F)F)cc3)nc2)c(=O)c1Cl	97%	97%	24%
CCOP(=O)(OCC)c1ccc(OC)c(-c2ccc[nH]2)c1	95%	10%	0%
O=S1(=O)C=C(c2ccccc2)CC1	97%	44%	57%
CCCOc1ccc2ccccc2c1CNCCCCCCNCc1c(OCCC)ccc2ccccc12.CS(=O)(=O)O	94%	90%	100%

Structure (SMILES)	Inhibition (Plasmodium falciparum [1])	Inhibition (Plasmodium falciparum [2])	Inhibition (HepG2)
CNc1c2c(nc3ccc(NC(=O)CCCCCCc4ccccc4)cc13)CCCC2.Cl	100%	82%	0%
CN1CCN(CCCN(Cc2cccc(-c3cccc(CNC4CCCC4)c3)c2)C(=O)/C=C/c2ccccc2)CC1.O=C(O)C(F)(F)F	100%	99%	84%
Cc1cc(F)ccc1Nc1nc(N(C)c2ccccc2)c2cccc(OCCO)c2n1	95%	94%	34%
Cc1ccc(N)cc1-c1nc(NC2CC(C)(C)NC(C)(C)C2)nc2c1ccc(=O)n2-c1c(F)cccc1F	98%	1%	0%
Cc1n[nH]c2cc(Nc3ccnc(Nc4ccc(CN5CCOCC5)cc4)n3)ccc12	97%	5%	22%
O=C(Nc1ccc2c(c1)OCCO2)c1cc(-c2cccnc2)nc2ccc(Cl)cc12	95%	27%	2%
COc1ccc(C2C(C(=O)Nc3cc(Cl)c(OC)cc3OC)c3ccccc3C(=O)N2C)cc1 (stereo unspecified)	100%	98%	14%
COc1ccc(-c2cccc(NC(=O)c3ccc(Cl)cc3)c2)cc1CN1CCNCC1.O=C(O)C(F)(F)F	96%	22%	52%
Cc1nc(N)nc(N)c1CCCOc1ccc(Br)cc1	97%	5%	30%
Cc1ccc(NC(=O)Nc2ccccc2F)cc1-c1ccc(C(=O)Nc2ccncc2)cc1	99%	54%	36%
O=C(NCc1cccc(F)c1)Nc1cccc(-c2cccc(-c3nc4ccccc4[nH]3)c2)c1	96%	27%	28%
O=C(NC1CC1)c1ccc(N2CCCCN2CCc2ccccc2)c(C(F)(F)F)c1.O=C(O)C(F)(F)F	98%	84%	0%
Cc1nn(-c2ccnc3cc(Cl)ccc23)c(C)c1C(=O)NCc1cc(Cl)cc(Cl)c1	97%	53%	0%
CCOCCCNc1ncc(-c2ccsc2)c(-c2nc(C)cs2)n1	89%	83%	0%
Cl.N#Cc1ccc(-c2ccc(C(=O)Nc3ccc4c(c3)CCN(C3CCC3)CC4)nc2)cn1	85%	15%	24%
CN1CCN(c2ccc(-c3nc4ccc(OCc5cc(Cl)cc(Cl)c5)c(C(N)=O)c4[nH]3)cc2)CC1	100%	85%	45%
CCc1c[nH]c2c(N3CCCC3=O)cc(C(=O)N[C@@H](Cc3ccccc3)[C@H](O)CNC(C)(C)c3cccc(OC)c3)cc12	93%	98%	0%
Cn1nc(C(=O)N2CCC(c3[nH]ncc3Cc3ccccc3)CC2)c2ccccc2c1=O	95%	95%	5%
COc1ccc2nc(C)cc(N/N=C/C=C/c3ccccc3)c2c1	100%	100%	27%
Cc1[nH]c(C)c(-c2cccc(-c3ccc(OC(F)(F)F)cc3)c2)c(=O)c1Br	97%	96%	45%
